Assay results published in the supplement of paper PMC10849652.
Targets with a hit are over-represented here; the source holds about 8,800 in all. About 0.5% of all pairs of compound and target were hits. Unmarked numbers belong to inactive results.

Tests used:
Assay in all cases: log2 fold change, soluble protein after heating vs DMSO (PISA); higher = thermal stabilisation; K562 lysate, 10 uM; active = over 0.2 and 3.5 SD of the protein, either way, in both replicates (recomputed)
[1] = compound: C#Cc1cccc(Nc2ncnc3cc(OCCOC)c(OCCOC)cc23)c1 [erlotinib]
Method in brief: (§1)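 Values give the log-two fold change in thermal stability against solvent controls, from duplicates. Crude K562 extract at 1 mg/mL protein, made by dounce homogenisation in PBS pH 7.4 with 1 mM MgCl2, was treated with 10 μM compound for 30 min. After 3 min heating across 48°C-58°C, aliquots were pooled, adjusted to 0.5% NP-40 at 4°C and centrifuged at 21,000xg for 90 min. The supernatant was measured by TMTpro 16plex LC-MS/MS with channel sums equalised.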

[2] = compound: C/C(=N\NC(=O)C1=CC(=CC=C1)S(=O)(=O)N2CCOCC2)/C3=C(C=CC(=C3)Cl)O
Method in brief: as §1

[3] = compound: C1=CC(=CC=C1C2=NC3=C(N2)C=C(C=C3)C(=O)N)OC4=CC=C(C=C4)Cl
Method in brief: as §1

[4] = compound: C1=CC2=C(C=CC(=C2)/C=C\3/C(=O)NC(=NCC4=CC=CS4)S3)N=C1
Method in brief: as §1

[5] = compound: C1=CC2=NC=CN=C2C=C1/C=C/3\C(=O)NC(=O)S3
Method in brief: as §1

[6] = compound: C1=CC=C(C=C1)C2=NC(=C(N2)C3=CC=NC=C3)C4=CC(=C(C=C4)Cl)O
Method in brief: as §1

[7] = compound: C1=CC=C2C(=C1)C3=NNC4=CC=CC(=C43)C2=O
Method in brief: as §1

[8] = compound: C1CCN(C1)C(=O)NC2=CC=CC(=C2)NC3=NC=C(C(=N3)NCCC4=CN=CN4)Br
Method in brief: as §1

[9] = compound: C1CN(CCC1(CC2=CC=C(C=C2)Cl)N)C3=NC=NC4=C3C=CN4
Method in brief: as §1

[10] = compound: C1COCCN1CCN2C3=CC=CC=C3N=C2NC(=O)C4=CC(=CC=C4)[N+](=O)[O-] [IRAK-1-4 Inhibitor I]
Method in brief: as §1

[11] = compound: C=CC(=O)N1CCC[C@@H](n2nc(-c3ccc(Oc4ccccc4)cc3)c3c(N)ncnc32)C1 [ibrutinib]
Method in brief: as §1

[12] = compound: CC(=O)c1cnc2ccc(-c3cc(Cl)c(O)c(Cl)c3)nc2c1N[C@H]1CC[C@H](CN(C)C)CC1
Method in brief: as §1

[13] = compound: CC(C)(C)Cn1c(N)nc2ccc(-c3[nH]c(C(C)(C)C)nc3-c3ccc(F)cc3)nc21 [ralimetinib]
Method in brief: as §1

[14] = compound: CC(C)(O)CC(=O)NCCn1ccc2ncnc(Nc3ccc(Oc4cccc(C(F)(F)F)c4)c(Cl)c3)c21
Method in brief: as §1

[15] = compound: CC(C)C1=C2N=C(C=C(N2N=C1)NCC3=CC=CC=C3)NCCCCCCN
Method in brief: as §1

[16] = compound: CC1=C(C(CC(=O)N1)C2=CC=C(C=C2)C(F)(F)F)C(=O)NC3=C(C=C4C(=C3)C=NN4)F
Method in brief: as §1

[17] = compound: CC1=C(C2=C(C=C1)C(=O)C3=CC=CC=C3N2CCCN)C
Method in brief: as §1

[18] = compound: CC1=C(C=C(C=C1)NC(=O)C2=CC(=CC=C2)C(C)(C)C#N)NC3=CC4=C(C=C3)N=CN(C4=O)C
Method in brief: as §1

[19] = compound: CC1=C(C=C(C=C1)NC(=O)C2=CC(=CC=C2)N(C)C)NC(=O)C3=CC=C(C=C3)O
Method in brief: as §1

[20] = compound: CC1=CC=C(C=C1)SC2=C3C=C(SC3=CN=C2)C(=O)N
Method in brief: as §1

UniProt P62873, sequence (P62873 whole entry, looked up): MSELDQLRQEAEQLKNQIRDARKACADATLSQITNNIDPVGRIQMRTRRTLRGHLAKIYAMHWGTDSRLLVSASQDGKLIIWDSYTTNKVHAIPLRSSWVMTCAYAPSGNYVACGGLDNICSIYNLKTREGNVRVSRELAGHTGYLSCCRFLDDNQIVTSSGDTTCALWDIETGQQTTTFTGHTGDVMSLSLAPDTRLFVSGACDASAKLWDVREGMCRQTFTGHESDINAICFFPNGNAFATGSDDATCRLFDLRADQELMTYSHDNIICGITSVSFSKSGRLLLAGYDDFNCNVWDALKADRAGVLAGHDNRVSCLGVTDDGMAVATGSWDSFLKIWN
UniProt Q16836, sequence (Q16836 whole entry, looked up): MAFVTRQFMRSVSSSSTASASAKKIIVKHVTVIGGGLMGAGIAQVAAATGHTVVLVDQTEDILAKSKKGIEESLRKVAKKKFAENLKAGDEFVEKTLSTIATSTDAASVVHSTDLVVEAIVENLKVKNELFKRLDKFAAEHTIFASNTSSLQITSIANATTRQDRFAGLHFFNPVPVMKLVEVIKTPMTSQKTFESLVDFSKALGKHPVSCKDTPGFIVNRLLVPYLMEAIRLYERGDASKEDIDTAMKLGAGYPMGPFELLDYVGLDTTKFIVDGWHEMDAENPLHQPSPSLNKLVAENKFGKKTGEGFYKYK
UniProt P50747, sequence (P50747 whole entry, looked up): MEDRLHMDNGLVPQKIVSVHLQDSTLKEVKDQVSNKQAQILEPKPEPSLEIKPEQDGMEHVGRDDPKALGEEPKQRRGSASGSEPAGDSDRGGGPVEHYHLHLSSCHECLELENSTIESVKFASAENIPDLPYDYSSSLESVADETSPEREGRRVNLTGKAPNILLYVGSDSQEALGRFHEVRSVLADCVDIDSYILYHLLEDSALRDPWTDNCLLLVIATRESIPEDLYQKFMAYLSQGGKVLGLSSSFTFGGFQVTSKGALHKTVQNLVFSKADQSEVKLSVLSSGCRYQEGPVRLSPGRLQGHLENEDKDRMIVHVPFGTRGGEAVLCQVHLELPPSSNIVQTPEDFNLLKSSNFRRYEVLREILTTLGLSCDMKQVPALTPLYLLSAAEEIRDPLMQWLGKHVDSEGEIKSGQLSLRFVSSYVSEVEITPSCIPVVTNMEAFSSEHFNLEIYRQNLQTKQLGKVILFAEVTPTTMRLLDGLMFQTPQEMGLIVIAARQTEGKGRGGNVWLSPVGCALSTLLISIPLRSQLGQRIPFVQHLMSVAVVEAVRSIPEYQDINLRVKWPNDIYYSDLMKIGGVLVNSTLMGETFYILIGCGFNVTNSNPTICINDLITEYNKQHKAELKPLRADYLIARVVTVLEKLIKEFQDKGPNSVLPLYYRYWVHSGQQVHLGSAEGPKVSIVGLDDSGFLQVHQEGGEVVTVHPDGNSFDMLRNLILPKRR
UniProt P55084, sequence (P55084 whole entry, looked up): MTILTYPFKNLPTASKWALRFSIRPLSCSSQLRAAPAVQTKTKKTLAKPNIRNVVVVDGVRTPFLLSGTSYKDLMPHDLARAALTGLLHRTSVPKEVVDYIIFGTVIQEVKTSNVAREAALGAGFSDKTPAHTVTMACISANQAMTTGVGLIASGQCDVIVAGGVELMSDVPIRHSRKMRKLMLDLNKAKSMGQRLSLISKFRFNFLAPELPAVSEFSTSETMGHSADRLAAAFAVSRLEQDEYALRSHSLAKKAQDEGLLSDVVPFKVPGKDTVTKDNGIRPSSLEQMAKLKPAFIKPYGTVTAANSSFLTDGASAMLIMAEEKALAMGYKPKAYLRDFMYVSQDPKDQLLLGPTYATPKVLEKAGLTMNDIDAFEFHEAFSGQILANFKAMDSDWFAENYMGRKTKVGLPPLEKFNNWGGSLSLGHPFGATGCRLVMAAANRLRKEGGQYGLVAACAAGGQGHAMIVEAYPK
UniProt P50053, sequence (P50053 whole entry, looked up): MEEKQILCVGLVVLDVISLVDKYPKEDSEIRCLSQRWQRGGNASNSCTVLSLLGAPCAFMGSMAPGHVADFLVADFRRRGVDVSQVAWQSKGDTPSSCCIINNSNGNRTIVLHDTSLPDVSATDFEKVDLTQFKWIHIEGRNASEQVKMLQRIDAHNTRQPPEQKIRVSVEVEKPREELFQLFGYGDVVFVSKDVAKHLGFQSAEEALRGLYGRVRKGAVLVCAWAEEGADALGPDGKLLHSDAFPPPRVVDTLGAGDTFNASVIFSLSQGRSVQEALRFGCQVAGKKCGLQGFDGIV
UniProt Q9Y2X7, sequence (Q9Y2X7 whole entry, looked up): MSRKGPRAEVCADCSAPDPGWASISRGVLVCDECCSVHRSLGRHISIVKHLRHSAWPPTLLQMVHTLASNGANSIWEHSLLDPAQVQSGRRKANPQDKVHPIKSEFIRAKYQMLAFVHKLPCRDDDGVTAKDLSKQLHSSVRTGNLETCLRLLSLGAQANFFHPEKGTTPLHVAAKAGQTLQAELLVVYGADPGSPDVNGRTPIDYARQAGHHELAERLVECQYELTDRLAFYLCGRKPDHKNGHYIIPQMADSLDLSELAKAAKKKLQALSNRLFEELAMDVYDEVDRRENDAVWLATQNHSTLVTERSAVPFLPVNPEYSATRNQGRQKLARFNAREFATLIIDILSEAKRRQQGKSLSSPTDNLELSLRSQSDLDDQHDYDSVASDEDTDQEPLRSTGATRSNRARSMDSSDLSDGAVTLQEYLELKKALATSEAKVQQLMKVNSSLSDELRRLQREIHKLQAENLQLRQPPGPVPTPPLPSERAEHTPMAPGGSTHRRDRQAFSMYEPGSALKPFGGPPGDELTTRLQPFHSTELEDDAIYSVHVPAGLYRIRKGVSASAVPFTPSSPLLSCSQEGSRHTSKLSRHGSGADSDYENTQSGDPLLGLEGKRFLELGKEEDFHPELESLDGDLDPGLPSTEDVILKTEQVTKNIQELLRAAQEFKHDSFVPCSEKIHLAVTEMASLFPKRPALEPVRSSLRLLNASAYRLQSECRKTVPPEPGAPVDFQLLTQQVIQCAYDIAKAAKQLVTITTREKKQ
UniProt Q9NPR9, sequence (Q9NPR9 whole entry, looked up): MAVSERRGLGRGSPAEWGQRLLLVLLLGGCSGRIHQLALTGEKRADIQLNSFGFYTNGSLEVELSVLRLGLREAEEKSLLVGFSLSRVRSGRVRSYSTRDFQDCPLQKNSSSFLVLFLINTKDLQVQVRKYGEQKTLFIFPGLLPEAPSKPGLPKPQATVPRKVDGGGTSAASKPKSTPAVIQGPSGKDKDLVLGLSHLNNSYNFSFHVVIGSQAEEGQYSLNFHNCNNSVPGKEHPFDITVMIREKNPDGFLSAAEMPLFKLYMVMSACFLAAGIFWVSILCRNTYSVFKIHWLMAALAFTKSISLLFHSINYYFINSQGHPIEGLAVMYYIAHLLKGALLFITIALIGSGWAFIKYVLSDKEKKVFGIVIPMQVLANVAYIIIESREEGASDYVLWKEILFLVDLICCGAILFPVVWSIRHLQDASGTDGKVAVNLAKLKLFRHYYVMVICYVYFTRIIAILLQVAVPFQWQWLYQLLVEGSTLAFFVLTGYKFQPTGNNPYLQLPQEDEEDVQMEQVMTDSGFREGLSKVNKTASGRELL
UniProt P82970, sequence (P82970 whole entry, looked up): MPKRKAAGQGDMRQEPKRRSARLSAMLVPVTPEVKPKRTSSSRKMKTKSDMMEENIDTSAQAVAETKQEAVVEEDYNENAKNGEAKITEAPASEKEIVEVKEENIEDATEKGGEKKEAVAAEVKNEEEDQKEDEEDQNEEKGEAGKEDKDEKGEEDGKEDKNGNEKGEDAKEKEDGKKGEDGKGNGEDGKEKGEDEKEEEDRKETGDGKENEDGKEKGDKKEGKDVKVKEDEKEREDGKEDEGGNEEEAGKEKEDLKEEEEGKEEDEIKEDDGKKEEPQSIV
UniProt P49448, sequence (P49448 whole entry, looked up): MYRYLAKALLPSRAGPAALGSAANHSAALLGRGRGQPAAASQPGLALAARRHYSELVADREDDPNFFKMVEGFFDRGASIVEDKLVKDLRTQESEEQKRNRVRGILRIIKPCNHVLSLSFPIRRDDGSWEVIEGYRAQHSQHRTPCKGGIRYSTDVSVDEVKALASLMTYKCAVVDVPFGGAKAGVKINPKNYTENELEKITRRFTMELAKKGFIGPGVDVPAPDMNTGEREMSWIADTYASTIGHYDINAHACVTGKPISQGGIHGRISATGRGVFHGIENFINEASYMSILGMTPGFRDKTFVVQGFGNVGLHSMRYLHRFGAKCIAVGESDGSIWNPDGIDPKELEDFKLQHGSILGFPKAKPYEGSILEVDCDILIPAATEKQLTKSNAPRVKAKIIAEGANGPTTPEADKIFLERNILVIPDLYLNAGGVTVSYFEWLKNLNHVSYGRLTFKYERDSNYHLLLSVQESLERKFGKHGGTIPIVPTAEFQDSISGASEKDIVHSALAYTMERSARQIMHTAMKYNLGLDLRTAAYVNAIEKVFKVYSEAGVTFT
UniProt Q92759, sequence (Q92759 whole entry, looked up): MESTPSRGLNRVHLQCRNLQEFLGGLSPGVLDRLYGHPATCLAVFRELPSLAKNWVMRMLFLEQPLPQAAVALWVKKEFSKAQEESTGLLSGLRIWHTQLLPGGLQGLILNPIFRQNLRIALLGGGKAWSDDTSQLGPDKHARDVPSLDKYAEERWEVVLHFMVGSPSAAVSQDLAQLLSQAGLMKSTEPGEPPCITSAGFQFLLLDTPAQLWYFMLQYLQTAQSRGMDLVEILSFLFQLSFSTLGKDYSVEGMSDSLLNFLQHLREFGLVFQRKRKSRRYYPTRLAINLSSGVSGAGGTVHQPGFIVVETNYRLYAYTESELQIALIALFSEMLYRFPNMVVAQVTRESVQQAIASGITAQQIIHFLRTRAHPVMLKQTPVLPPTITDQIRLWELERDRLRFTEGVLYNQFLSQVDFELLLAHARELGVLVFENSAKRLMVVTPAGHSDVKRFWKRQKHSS

Target	log2 fold change [1]	log2 fold change [2]	log2 fold change [3]	log2 fold change [4]	log2 fold change [5]	log2 fold change [6]	log2 fold change [7]	log2 fold change [8]	log2 fold change [9]	log2 fold change [10]	log2 fold change [11]	log2 fold change [12]	log2 fold change [13]	log2 fold change [14]	log2 fold change [15]	log2 fold change [16]	log2 fold change [17]	log2 fold change [18]	log2 fold change [19]	log2 fold change [20]
GPR108 (UniProt Q9NPR9)	0.035	0.022	0	0.066	0.015	0.056	-0.028	-0.015	0.03	-0.026	-0.017	-0.063	0.001	-0.024	-0.08	0.039	0.049	0.027	-0.062	-0.004
IMPACT (UniProt Q9P2X3)	-0.03	0.13	0.014	0.083	0.043	0.056	0.001	0.06	-0.082	-0.076	-0.19	-0.075	0.061	0.001	-0.065	0.289	0.034	0.146	0.14	-0.052
GLUD2 (UniProt P49448)	-0.017	-0.016	-0.053	0.028	-0.057	-0.014	-0.09	-0.119	0.029	0.113	-0.063	0.063	0.02	-0.043	-0.012	0.018	-0.028	0.061	0.001	0.033
INTS5 (UniProt Q6P9B9)	0.002	-0.061	-0.082	-0.04	0.068	-0.072	-0.098	-0.001	0.247	-0.015	0.051	0.056	0.051	-0.038	-0.06	-0.013	0.021	0	0.039	0.003
HLCS (UniProt P50747)	0.019	-0.071	0.013	0.03	-0.017	-0.004	-0.019	0.008	-0.034	-0.008	0.012	0.023	-0.005	-0.019	-0.025	0.018	-0.015	0.029	0.057	-0.032
HADHB (UniProt P55084)	-0.108	-0.039	0.367 (active)	-0.036	-0.128	-0.029	0.011	-0.066	0.062	0.025	0.086	-0.05	0.002	0.104	-0.024	-0.046	0.028	0.062	-0.03	0.077
GNB1 (UniProt P62873)	0.053	0.018	0.082	-0.019	-0.015	-0.022	0.023	-0.017	-0.031	0.012	0.018	-0.018	-0.036	0.057	0.003	-0.052	0.076	0.145	-0.076	-0.011
HADH isoform 2 (UniProt Q16836)	-0.052	0.065	0.023	0.08	-0.03	0.003	-0.015	-0.015	-0.028	0.008	-0.004	0.02	-0.023	-0.011	-0.036	0.013	-0.045	-0.039	0.028	0.004
HMGN5 (UniProt P82970)	0.013	-0.122	0.052	0.021	-0.002	-0.013	0.024	0.067	0.024	0.007	-0.035	-0.012	-0.064	-0.021	0.006	-0.004	-0.035	-0.011	0.036	-0.056
GIT1 (UniProt Q9Y2X7)	-0.003	0.011	-0.039	0.054	-0.014	-0.014	-0.009	0	-0.011	0.017	0.075	-0.002	-0.042	0.033	-0.004	-0.074	-0.012	0.044	-0.007	0.024
KHK isoform 2 (UniProt P50053)	-0.07	0.024	0.072	-0.005	0.044	0.069	0.044	0.032	-0.018	0.084	0.023	0.039	0.001	-0.032	-0.033	0.013	-0.025	0.185	-0.033	-0.04
GOLPH3 (UniProt Q9H4A6)	0.022	-0.041	-0.075	0.017	0.012	0.004	0.019	-0.008	-0.02	0.035	0.024	0	0.034	-0.019	0.043	-0.023	0.001	-0.02	-0.023	0.004
HDGFL2 isoform 2 (UniProt Q7Z4V5)	-0.008	-0.028	0.032	-0.008	-0.03	0.027	0.01	0	0.021	0	-0.033	-0.002	-0.01	-0.049	0.011	-0.015	-0.026	0.022	0.021	-0.044
GTF2H4 (UniProt Q92759)	-0.013	-0.049	-0.013	0.037	-0.059	-0.001	0.141	0.056	-0.004	-0.044	0.039	0.003	0.058	-0.006	0.021	0.054	-0.014	-0.015	0.052	0.037
HAUS8 (UniProt Q9BT25)	0.007	-0.007	0.007	0.016	-0.06	-0.029	0.142	0.001	0.062	0.015	0.049	-0.01	0.054	0.011	-0.012	-0.044	-0.062	0.003	0.033	0.036
ILK (UniProt Q13418)	0.112	0.025	0.019	0.012	0.002	-0.018	-0.04	0.029	-0.035	0.045	0.017	0.006	0	-0.022	-0.007	0.013	-0.02	0.049	-0.001	0.057
